Whole data set: some 33,000 sequences, median “E-score (dimensionless, -0.5 to 0.5)” near -0.058, cut for the highest 2% near 0.35. The list comes from a sample in which the highest values are over-represented; it also holds similar and randomly drawn sequences.
System: MvaT
Assay: PBM 8-mer E-score (mean of HK and ME arrays) (E-score (dimensionless, -0.5 to 0.5)); higher = stronger relative binding preference
Procedure: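 Protein binding microarray: GST-tagged full-length MvaT (P. aeruginosa PAO1) bound to two universal double-stranded 60-mer arrays (ME and HK), each with a constant 25-mer primer and a variable 35-mer region covering all 8-mers. The 8-mer E-score (rank-based, range -0.5 to 0.5, >0.45 = specific binding) is the mean of the two arrays.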

Sequence | PBM 8-mer E-score
ACATCCCA | -0.00783
CTTATATC | 0.184
CGTTCAAG | -0.0745
ATAGTATA | 0.38
GGGTTGAC | -0.213
TAAAGTTA | 0.315
AATTCTGA | 0.0908
ATACATAA | 0.336
AACTCTTA | 0.21
ACAACAAC | 0.216
CCCGGGCG | -0.302
CGCCCATC | -0.117
AAAACCGC | 0.058
AGTCATCG | -0.269
AATATTGA | 0.327
GAAAAAAA | 0.0648
ATGTCAAC | 0.0323
ATAATGGA | 0.238
ATTTAACC | 0.195
AATGTTAT | 0.372
AAAATTAA | 0.387
AAAATAAA | 0.409
TCATATGA | 0.204
GCAGTATA | 0.287
CAAATAAA | 0.301

Sequence | PBM 8-mer E-score
AGGGGGTG | -0.316
GGGTGCAA | -0.0874
GGGCTGAA | -0.257
ACCATTAT | 0.332
TTCCAGAA | 0.055
AGATAATC | 0.136
CATATGCA | 0.164
ATACAAAG | 0.27
AAATTACC | 0.212
ACCCGGGA | -0.218
AATATTCA | 0.312
TACTGTAA | 0.336
AAAGGTCC | -0.197
TAAACTAA | 0.34
AATAATTA | 0.463
TGCTTTAA | 0.094
AGAGATAA | 0.144
GTATCTTA | 0.194
AAATAATA | 0.428
ACTTCTCC | 0.2
ATCATATA | 0.338
AACCATAT | 0.254
CTAGTATC | -0.0351
AATTAATG | 0.359
AATAAATG | 0.33

Sequence | PBM 8-mer E-score
AATATAAA | 0.451
ATAATAAC | 0.422
CATTAAGG | 0.0854
CGCCGGCA | -0.168
AATTAAAG | 0.355
ACTAATTG | 0.308
AGATTAAA | 0.178
CTAATGAA | 0.132
GCCACGCA | -0.169
GCATCGGA | -0.11
CTTAATTA | 0.454
AACATACT | 0.207
ATAGTAAT | 0.353
CTTTAATA | 0.344
ACTTAAAA | 0.226
ACAATACG | 0.0961
ATTAAAAC | 0.301
TAATAGTA | 0.362
ATATGTTG | 0.359
GATAAGAA | 0.121
ATTAACAA | 0.381
ATGGCCAG | -0.256
ATACACAG | 0.0306
ATTTATGG | 0.204
AGGCCGAG | -0.0711

Sequence | PBM 8-mer E-score
AAACTTTC | 0.312
AATAAAAG | 0.309
ATATACTC | 0.364
TAGTTACA | 0.247
GAATTCAA | 0.0832
AATTATCG | 0.336
ATATATAC | 0.464
AACATCAT | 0.171
ATATCGCA | 0.208
CAATATAG | 0.331
CAGAAGGC | -0.229
GATTAACA | 0.278
CTACAATA | 0.244
ACCTTATA | 0.266
ATAACTAG | 0.27
ATATTTAA | 0.462
AATAATGT | 0.408
AACTTAAC | 0.323
GGACCAAA | -0.139
GATATTAA | 0.438
AATCTCGA | 0.179
AAAGCCTA | 0.125
CCGATATA | 0.333
CATTATAA | 0.389
CATTAGAA | -0.0258

Sequence | PBM 8-mer E-score
AATTAACT | 0.354
TATTTAAA | 0.433
AAAATAGA | 0.173
AAATGCCT | -0.0883
CTGGCATC | -0.181
CACGGGGA | -0.0937
TGCTCACA | -0.0823
ACTCATCA | 0.0732
GAAGTTAA | 0.317
GTTAAAAA | 0.239
ACAGATGA | -0.0583
CCAAATCC | -0.193
AGGGAGAG | -0.161
GAAAGCGA | 0.0347
AAAGTAGG | 0.0451
AACCGAAG | 0.0622
GATATAGC | 0.127
ATTTGTTC | 0.206
GAGGAAAC | -0.144
CAGTTAAC | 0.221
AGCGCCTA | -0.16
GAGAATTA | 0.23
CACTTTCA | 0.136
GATGTTAA | 0.277
GCTTATTA | 0.254

Sequence | PBM 8-mer E-score
ATAATCTG | 0.196
ATTATTCA | 0.328
CTGTCCAC | -0.113
CTCTCTAC | -0.0519
CTCAATAA | 0.307
ATAGTTTC | 0.275
TTTAAAAA | 0.363
AATTTTTA | 0.34
ATTTAGAA | 0.321
AATTATAG | 0.37
GATAATAA | 0.404
ATTGCGCA | 0.111
AGATAAAG | 0.0927
CCCTTTCC | -0.188
CGGTTATA | 0.224
AATTAAGA | 0.277
ACAAACCA | 0.185
GAAAGTTA | 0.346
ACTGGACG | -0.0771
ATACTCAT | 0.175
AGATTATG | 0.189
AACGCTTA | 0.0532
ACTAGTAG | 0.0918
ATGATATC | 0.131
ATGAATAG | 0.131

Sequence | PBM 8-mer E-score
AAGCTTTA | 0.0937
AGAATTAT | 0.315
TCATACAA | 0.0994
ATTATTAC | 0.439
GAAATGTA | 0.259
AACTAAAG | 0.202
ACGCTCTC | -0.273
AACTTTCT | 0.22
ACATGTAA | 0.361
GTATTAGA | 0.267
ATCTCATA | -0.00882
CACTTTAA | 0.274
AAAACGAC | 0.0691
AGTCAGAG | -0.21
ATGATCGG | -0.174
GGAGTCAA | -0.134
CGAAATGC | -0.0574
TAAAATAA | 0.438
AAACTTAA | 0.326
GAATAGTA | 0.229
ATAACAAG | 0.283
CTATTATC | 0.263
ACAATTTG | 0.187
AAAACGTA | 0.142
ATAAAAGA | 0.263

Sequence | PBM 8-mer E-score
CTTAATAA | 0.385
GGGATATA | 0.218
ATAAAGAT | 0.333
ACTTCTGC | 0.0207
ATCTACTG | 0.0718
GCAACGAC | -0.141
AAGAATTA | 0.295
TACTTTAA | 0.422
CTCAATTA | 0.234
CGATTATA | 0.292
CTAATATC | 0.299
ATATACTG | 0.322
GCATACTA | 0.186
CATACGGC | -0.244
CGTAAGAC | -0.107
GAAACAGA | -0.0327
ATCCGAGG | -0.119
GTGTTAAC | 0.219
CATTATAC | 0.295
CGATGGTC | -0.364
AGGTATGA | 0.12
AGTATATC | 0.259
CTATGTAC | 0.112
GAACCTGA | -0.0412
ATTGGATG | 0.131

Sequence | PBM 8-mer E-score
ATCATAAA | 0.308
GGTCGCGA | -0.238
ACCATATC | 0.099
CTGAATGC | -0.0524
ATCAGTCG | -0.0941
GAATTTTA | 0.254
CCTGCGCC | -0.28
GAATTACA | 0.175
GTAATATA | 0.436
CAAAACAC | 0.0954
CAGACGGA | -0.156
ATTAACTA | 0.339
CAATATAC | 0.386
CAATATTG | 0.377
CTAAGTTA | 0.352
GATAACTA | 0.198
AAATAATT | 0.438
ATCTAATC | 0.167
GTAATTAA | 0.343
AATAACAC | 0.331
GTCATAAC | 0.0325
AGTTACTG | 0.282
AAAACTTT | 0.354
CATTAAAC | 0.334
ACTAATAT | 0.407

Sequence | PBM 8-mer E-score
AAATTGTT | 0.351
GGTATAAA | 0.339
CGTAATAC | 0.208
AATACTAT | 0.297
ATAAGTGC | 0.178
AGTATTAG | 0.27
ATAATTTA | 0.416
TAGATATA | 0.368
AACGCGGA | -0.163
GTGATATA | 0.247
AAATTGTC | 0.22
TAGTATAA | 0.384
AGTGCCGA | -0.0895
ATAATTAC | 0.378
AATATGTG | 0.368
AAGAAATT | 0.26
GGATAATA | 0.403
GATTTAAC | 0.245
GTATAGTA | 0.233
GGGTTCAC | -0.111
CATAGCGA | 0.0278
CGAGATCA | -0.0866
AATAAGTG | 0.254
AGGTCGCG | -0.202
TAATTCTA | 0.278

Sequence | PBM 8-mer E-score
GTTGTTAA | 0.257
CGGTTGCC | -0.279
GATAAATC | 0.137
ATGATAAC | 0.178
GAATAATA | 0.446
CATTTTTA | 0.242
CGTTGTAC | -0.0465
AGTTATTG | 0.312
GAGGACTC | -0.279
ATTAAATA | 0.421
GAACGTTA | 0.207
AACACACA | 0.187
AATACGGG | -0.0239
TATATTCA | 0.373
ATGCGGTA | -0.111
AATATTCC | 0.375
CACTAATA | 0.323
AGTCCAGA | -0.101
ACAGTGCA | -0.0545
GTAAAATA | 0.345
CTGTATAA | 0.264
ACGTTAAA | 0.256
AAATAAAC | 0.334
TATTAAGA | 0.366
AAGTTAAC | 0.379

Sequence | PBM 8-mer E-score
ACAGGGGT | -0.121
CCGTAGGA | -0.216
AACATCCC | 2.53e-05
CTTATTCC | 0.221
GGATTATA | 0.32
AATTAAGC | 0.328
CAGTTGCG | -0.0888
CTATATGC | 0.227
ATAATTGG | 0.308
AATGTTAC | 0.186
GCGTTATA | 0.252
CAAAATAA | 0.343
AAACAATC | 0.06
ATTATTTC | 0.352
AACTATAA | 0.382
AAAATTGA | 0.224
ACATTAAT | 0.382
CTGATATA | 0.358
GGATTTAA | 0.283
CCGAGACA | -0.0391
ATATATCA | 0.427
GCATCAGC | -0.135
CTATCCAA | -0.0391
GAGATTTA | 0.0378
GATTTTTA | 0.133

Sequence | PBM 8-mer E-score
AGATATAG | 0.208
CTATAAAG | 0.0669
CTGTTAAA | 0.175
TTATAAAA | 0.399
ATATATGA | 0.439
CGTCTCAG | -0.227
GAGTATAA | 0.273
ATGTTATA | 0.442
GCTAATAA | 0.338
AGCGTTCC | -0.129
CCTTATAA | 0.338
AATCCCCG | -0.164
AACGCCAG | -0.15
ATAAAAGG | 0.119
GGGCCCTA | -0.218
ACATATGA | 0.179
ATAACAAT | 0.355
CCCTTCGC | -0.248
CGCGCTTC | -0.107
AGTTTATC | 0.144
ATAGCAGC | 0.0386
AATAATTG | 0.372
AGAATTAG | 0.00537
AGTTCAGG | 0.0672
GATATACC | 0.178

Sequence | PBM 8-mer E-score
CTCACCAC | -0.026
ACCCGTCG | -0.0362
ATAAAATA | 0.427
AAATAATG | 0.387
CATTTACA | 0.339
CGGTGCTA | -0.21
AACTAGTA | 0.303
GTTAATTA | 0.415
ACATAGTC | 0.172
CGATTAAA | 0.218
ATAACTGA | 0.246
AACATGTT | 0.295
CTAGAGAG | -0.241
AGTGCGCA | 0.13
CTAAGTAG | 0.0522
ATATATCC | 0.38
AATGTAAG | 0.293
CAAGCAGA | -0.0444
AGACTTCC | -0.21
